This is part of a sample that, as a whole, favours compounds with a hit. Of some 83,000 tested, about 20% had one in any assay.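 Single-dose data. Exposure time 48 hours. Values below 10 considered active.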 Unmarked numbers belong to inactive results. The source made the active and inactive calls.
How the values were obtained:
Assay in all cases: NCI-60 one-dose screen, 48 h (100 = growth as untreated, 0 = no growth, -100 = all killed)
Settings in all cases: 10 µM unless noted
[1] = system: NCI-H23 lung
[2] = system: NCI-H226 lung
[3] = system: NCI-H322M lung
[4] = system: HOP-62 NSCLC
[5] = system: NCI-H460 lung
[6] = system: HOP-92 NSCLC
[7] = system: NCI-H522 lung
[8] = system: A549/ATCC NSCLC
[9] = system: 786-0 renal
[10] = system: COLO 205 colon

| Structure (SMILES) | growth [1] | growth [2] | growth [3] [%] | growth [4] | growth [5] | growth [6] | growth [7] | growth [8] [%] | growth [9] [%] | growth [10] |
| --- | --- | --- | --- | --- | --- | --- | --- | --- | --- | --- |
| Clc1ccc2c(NC3CCC(NC4CCCCC4)CC3)ccnc2c1 (stereo not given) | 68.1% | 79.7% | 109 | 61.6% | 77.5% | 51.5% | 62.2% | 65.6 | 59.8 | -71.5% (active) |
| COC(=O)C(Sc1ccc(Cl)cc1)C1SC(=S)N(Cc2ccccc2)C1=O (stereo not given) | 97.3% | 116% | 105 | 95.1% | 107% | 104% | 96.7% | 98.2 | 103 | 117% |
| C=C1C(=O)O[C@@H]2[C@@H]3O[C@@](C)(CC/C=C(\C)CCC[C@@H]2C)[C@H](O)C[C@@H]13 | 81.6% | 65.7% | 97.3 | 81.2% | 89.8% | 1.79% (active) | -16.5% (active) | 95.3 | 79.1 | 47.1% |
| CC1(C)C(=O)/C(=C\c2ccc(C(F)(F)F)cc2)C[C@]2(C)[C@H]3CC[C@@H]4[C@H]5[C@H](C(=O)/C=C/c6ccc(C(F)(F)F)cc6)CC[C@]5(CO)CC[C@@]4(C)[C@]3(C)CC[C@@H]12 | 100% | 91.4% | 101 | 101% | 99.4% | 93.7% | 97.9% | 90.6 | 107 | 115% |
| O=C1CCCCC1(c1ccccc1)c1ccccc1 | 98.8% | 99.8% | 111 | 103% | 103% | 89.3% | 99% | 110 | 109 | 109% |
| O=S(=O)(NCCNc1nccc(-c2c(-c3ccc(F)cc3)nc3sccn23)n1)c1ccc(F)cc1 | 78.7% | 72.8% | 77.4 | 84.4% | 48.6% | 82.7% | 89.6% | 49.3 | 73.7 | 58.8% |
| CCO/C=N/C1=C(C#N)C(c2ccc(Cl)cc2)c2c(c3ccccc3n(C)c2=O)O1 (stereo not given) | 80.3% | 91.3% | 85.9 | 64.6% | 79.9% | 79.2% | 58.7% | 63.4 | – | 71.5% |
| ClC(Cl)c1nc(-c2cccnc2)n2nc(-c3ccccc3)cc2n1 | -39.3% (active) | 66.2% | 46.2 | 5.17% (active) | -32.5% (active) | -0.78% (active) | -20.3% (active) | – | 82.3 | -52.6% (active) |
| CCOc1cc2c(Cl)ncnc2c(OCC)c1OCC | 79.6% | 91.6% | 65.4 | 90.9% | 99% | 86.9% | 58.8% | – | 105 | 95.8% |
| COc1ccc(CNCCCN2C(=O)c3ccc4c5c(ccc(c35)C2=O)C(=O)N(CCCNCCCCNCCCN)C4=O)c(OC)c1OC | 23.1% | 23.8% | 30.4 | 19.3% | 19.6% | 51.7% | 1.57% (active) | – | 22.4 | -86.1% (active) |
| CC1=NC2=CC=CC3=NC(C(Cl)(Cl)Cl)=NC(=N1)N23 | 59.9% | 83.5% | 92.5 | 96.2% | 69.1% | 118% | 54.9% | – | 88.7 | 88.9% |
| O=C(O)Cc1cccc(=O)c(O)c1C(=O)O | 108% | 111% | 129 | 103% | 124% | 103% | 106% | – | 100 | 108% |
| COc1cc(-c2nn(-c3cccc(NC(=O)Nc4ccc(Cl)c(Cl)c4)c3)cc2-c2ccncc2)ccc1Cl | 1.67% (active) | 9.61% (active) | 38.8 | 10.2% | 2.32% (active) | -34.3% (active) | -14.7% (active) | – | 15.3 | -80.4% (active) |
| CCOC(=O)CC(=O)OC | 106% | 101% | 111 | 102% | 101% | 96.4% | 90.2% | – | 101 | 101% |
| O=C(Nc1cccc(-n2cc(-c3ccncc3)c(-c3ccc(Cl)c(O)c3)n2)c1)c1ccc(N2CCOCC2)c(C(F)(F)F)c1 | 61.3% | 107% | 82.1 | 40.4% | 5.81% (active) | 10.2% | 39.6% | – | 59.6 | 96.1% |
| O=C(Nc1ccncc1)C(=O)c1cn(S(=O)(=O)c2ccc(Oc3ccccc3)cc2)c2ccccc12 | 77.5% | 103% | 94.4 | 88% | 72.1% | 71.6% | 87.4% | – | 89.2 | 107% |
